# Sampled rows, rich in hits. Any-hit rate of the full collection: about 8.7%.
# Pf growth 48h – P. falciparum growth inhibition at 48 hours (one generation) | P. falciparum luciferase growth in erythrocytes, 48 h | Potency, µM (top dose mostly 28.7 µM), without a hit: at the top dose activity change, negative = inhibition, most hits filed as inhibitors | 310,000 tested, 5.9% active | AID 504832
#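 In quantitative HTS format, infected erythrocytes bearing luciferase-reporter parasites were treated for a single generation at 37 C. Luminescence after adding detection reagent served as the growth measure.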
# AMA1-RON2 inh – inhibitors of Plasmodium falciparum AMA1-RON2 interaction; AlphaScreen AMA1-biotinylated RON2 peptide binding; Potency, µM (titrated, usually from 58.2 µM), inactives show top-dose activity change, negative = inhibition, usual class: inhibitors; 360,000 tested, 0.2% active; AID 720542;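 note: 0% = vehicle wells and -100% = peptide control; nearly all actives have a fitted effect of over 45% in size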
#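 AMA1 (3D7) with his tag at 25 nM final met compounds first, then biotinylated RON2 peptide at 25 nM; detection used donor plus acceptor beads, 10 µg/mL apiece, read by AlphaScreen after 30 min at room temperature.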
# Pf growth 96h – P. falciparum growth inhibition at 96 hours. P. falciparum luciferase reporter growth, 96 h. Potency, µM (titrated, usually from 28.7 µM), without a hit: at the top dose activity change, negative = inhibition, actives largely listed as inhibitors. 320,000 tested, 6.9% active. AID 504834
#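 Cell-based qHTS: luciferase-tagged P. falciparum in erythrocytes (2% hematocrit, 0.05% parasitemia final) incubated with compounds for 96 hours, 37 C, 5% CO2; luciferase detection reagent then added and luminescence measured.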
# VACV Venus inh – vaccinia inhibition (Venus reporter) | Vaccinia virus Venus reporter expression, fluorescence | Potency, µM (series often up to 36.5 µM), inactives show at the highest dose activity change, negative = inhibition, most hits filed as inhibitors | 330,000 tested, 0.46% active | AID 720580; calls by dose curve; tested in A549 cells; note: nearly all actives have a fitted effect of over 30% in size
# Vaccinia mCherry – vaccinia inhibition (mCherry reporter); Vaccinia virus mCherry reporter infection, fluorescence; 310,000 tested, 0.63% active; Potency, µM (top dose mostly 36.5 µM), for the others: at the top dose activity change, negative = inhibition, usual class: inhibitors; calls by dose curve; tested in A549 cells; note: nearly all actives have a fitted effect of over 35% in size
# An asterisk follows results filed as active; i = inactive; ? = inconclusive; nt = no result given; [ ] = dose if it differs, or a comment. Unless noted, calls come from the whole dose curve; as a rule, active = well fitted curve in the direction sought with a large enough effect; inconclusive = small, poorly fitted or top-dose-only effect, or another doubt; inactive = no such curve, though single readings can be large; an effect the other way counts as inactive or inconclusive. Unless noted, % is set by controls: 0 for no effect and ±100 for the full control effect; potency is the fitted concentration of half-maximal effect.
SMILES,Pf growth 48h,AMA1-RON2 inh,Pf growth 96h,VACV Venus inh,Vaccinia mCherry
CCN(CC)CCNC(=O)c1ccc2nc(CCc3ccccc3)oc2c1,nt,nt,nt,3%,-2%
COc1ccccc1Nc1nn2c(=O)c3ccc(C(=O)NCCC4=CCCCC4)cc3nc2s1,nt,nt,nt,7.9µM*,8.9µM*
O=c1c2ccccc2[nH]c2ccccc12,1.7µM*,21%,1.5µM*,0%,-4%
CCOC(=O)C(C)NC(=O)Cn1ncc2c(=O)oc3ccc(C)cc3c21 (centres undefined),?,-14%,83%,nt,nt
Cc1ccc(OCc2nc3c4c(ncn3n2)-c2ccccc2CC42CCCC2)cc1,?,-4%,15µM*,-2%,-21%
Cc1ccc(S(=O)(=O)N2CCC(=O)N(C(COCc3ccc(C(F)(F)F)cc3)C(C)C)CC2)cc1 (centres undefined),?,5%,10µM*,?,i
O=C(c1cccc(S(=O)(=O)N2CCOCC2)c1)N(CCc1ccccc1)Cc1ccccc1,?,-13%,?,nt,nt
O=C(/C=C/c1ccc(Cl)cc1)Nc1nc(-c2cccs2)ns1,nt,nt,nt,-29%,-19%
Cc1nc2nc(SCc3c(F)cccc3Cl)nn2c(C)c1Cc1ccccc1,nt,nt,nt,-19%,-25%
CN(Cc1ccccc1O)CC1CCCN(CCc2ccc(Cl)cc2)C1 (centres undefined),10µM*,-9%,-14%,nt,nt
COc1ccc(NC(=O)CSc2nc3nc(C)c(Cc4ccc(C)cc4)c(C)n3n2)cc1OC,nt,nt,nt,-18%,i
CCC1CCc2c([nH]c3ccccc3c2=O)O1 (centres undefined),?,6%,2.3µM*,-16%,-21%
Cc1cccc(NC(=O)Cn2c(=O)ccc3cc(S(=O)(=O)N4CCCC4)ccc32)c1C,nt,nt,nt,-1%,3%
CCN(CC)S(=O)(=O)c1ccc(N2CCOCC2)c(NC(=O)c2cccc3c(=O)c(C)c(-c4ccccc4)oc23)c1,nt,0%,nt,nt,nt
N#CC(Cc1cccc(CC(C#N)(c2ccccc2)c2ccccc2)c1)(c1ccccc1)c1ccccc1,1.2µM*,-8%,0.83µM*,-19%,i
Cc1cc(C)c2oc(=O)cc(CN3CCC(C)CC3)c2c1,10µM*,-25%,?,-3%,i
COc1cc(NC(=O)c2c(-c3ccccc3Cl)noc2C)c2ncccc2c1,nt,2%,nt,-12%,i
O=C(Nc1nnc(-c2ccc(F)cc2)o1)c1ccc(S(=O)(=O)N2CCOCC2)cc1,?,47%,3.3µM*,-9%,-9%
COc1ccc(C2=NN(C(=O)c3ccc(Cl)c([N+](=O)[O-])c3)C(c3ccccc3)C2)cc1 (centres undefined),-14%,-4%,-8%,nt,nt
O=S(=O)(c1ccc(N2CCN(Cc3ccc4c(c3)OCO4)CC2)nc1)N1CCOCC1,15%,nt,?,nt,nt
O=C(Nc1ccc(Br)cc1)C1CCCN(S(=O)(=O)c2ccc(Br)s2)C1 (centres undefined),nt,nt,nt,-16%,-19%
COc1cc(C(=O)NC(=S)Nc2ccc(Cc3ccncc3)cc2)cc(OC)c1OC,10µM*,65%,40%,nt,nt
COc1ccc(C)cc1NC(=O)NC1CCCc2ccccc21 (centres undefined),12µM*,5%,16%,?,?
CCn1ccc2cc(S(=O)(=O)N3CCCN(C(=O)Nc4ccccc4C(F)(F)F)CC3)ccc21,nt,nt,nt,3%,-11%
O=S(=O)(c1ccc2ccccc2c1)N1CCC(c2nc(-c3ccncc3)no2)CC1,13µM*,-7%,?,-11%,-26%
CC1CCCCC1NC(=O)c1ccc(S(=O)(=O)NNC(=O)c2ccncc2)cc1 (centres undefined),2.1µM*,9%,-11%,2%,i
CCOc1ccc(NC(=O)CC2C(=O)N(c3ccccc3)C(=O)N2C2CCCC2)cc1 (centres undefined),nt,nt,nt,-8%,-9%
Brc1cc(Br)c[n+](CCc2ccccc2)c1,nt,nt,nt,-9%,0%
CCOC(=O)Cc1csc(NC(=O)CSc2nnc(C)n2C)n1,11%,-6%,10µM*,-9%,-12%
COc1ccccc1CNC(=O)c1ccccc1OC,nt,7%,?,-18%,-22%

# Source: PubChem BioAssay (National Center for Advancing Translational Sciences (NCATS))
